Data on nine compounds can be found in PubChem BioAssay (NCI).

The structures appear in SMILES notation. About 83,000 compounds went through this panel and 20% of them were active in at least one assay; those are over-represented in the sample as a whole.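 In brief: 96-well plates, 48 h treatment, single concentration, percent growth endpoint.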 Unmarked numbers belong to inactive results. Activity calls are given as the source filed them. Rule for the calls: active = growth percent below 10; inactive = the rest.

Holding throughout (assay): NCI-60 one-dose screen, 48 h (100 = growth as untreated, 0 = no growth, -100 = all killed)
One experiment deals with HCT-15 colon. The settings on record: 10 µM unless noted.
In the next experiment the test system is HT29 colon. The settings on record: 10 µM unless noted.
For the next experiment, the system named is SNB-75 CNS. The settings on record: 10 µM unless noted.
Another experiment relates to SNB-19 CNS. The settings on record: 10 µM unless noted.
The next experiment relates to U251 CNS. The settings on record: 10 µM unless noted.
The next experiment deals with PC-3 prostate. The settings on record: 10 µM unless noted.
The test system of another experiment is SK-MEL-5 melanoma. The settings on record: 10 µM unless noted.
The next experiment relates to UACC-62 melanoma. The settings on record: 10 µM unless noted.
The next experiment has as its system LOX IMVI melanoma. The settings on record: 10 µM.
Another experiment relates to SK-MEL-28 melanoma. The settings on record: 10 µM unless noted.
Another experiment concerns SK-MEL-2 melanoma. The settings on record: 10 µM unless noted.
A further experiment deals with EKVX NSCLC. The settings on record: 10 µM unless noted.
The next experiment relates to SN12C renal. The settings on record: 10 µM unless noted.
A further experiment has as its system UO-31 renal. The settings on record: 10 µM unless noted.
The next experiment concerns ACHN renal. The settings on record: 10 µM unless noted.
The subject of a further experiment is CAKI-1 renal. The settings on record: 10 µM unless noted.
Another experiment deals with A498 renal. The settings on record: 10 µM unless noted.
The test system of a further experiment is CCRF-CEM leukemia. The settings on record: 10 µM unless noted.
For the next experiment, the system named is MOLT-4 leukemia. The settings on record: 10 µM unless noted.
Another experiment deals with TK-10 renal. The settings on record: 10 µM unless noted.

Consider `N#C/C(=C\c1ccc2c(c1)OCO2)c1ccccc1`, for which the growth with HCT-15 colon was 49.4%; with HT29 colon it was 35.5%; in the experiment on SNB-75 CNS it was 76.2%; in the experiment on SNB-19 CNS, 86.4%; with U251 CNS it was 55%; with PC-3 prostate it was 84.8%. Besides, the growth is 54.6% in the experiment with SK-MEL-5 melanoma; 69.7% in the experiment with UACC-62 melanoma; 78.3% with LOX IMVI melanoma; 87.7% with SK-MEL-28 melanoma; 76.5% in the experiment with SK-MEL-2 melanoma; 80.9% with EKVX NSCLC. Further, the growth was 89.3% in the experiment on SN12C renal; 76.7% in the experiment on UO-31 renal; 93.6% with ACHN renal; 58.9% with CAKI-1 renal; 62.7% with A498 renal; 75.3% in the experiment on CCRF-CEM leukemia. In the experiment on MOLT-4 leukemia, the growth is 57.8%.

`Cc1nc(C)c(C(=O)O)cc1C(=O)O`: the growth with HCT-15 colon was 103%; with HT29 colon, 109%; with SNB-75 CNS it was 91.5%; in the experiment with SNB-19 CNS it was 109%; with U251 CNS, 107%; with PC-3 prostate it was 99.7%. For the same compound, the growth in the experiment on SK-MEL-5 melanoma was 111%; in the experiment with UACC-62 melanoma, 105%; in the experiment on LOX IMVI melanoma, 95.8%; with SK-MEL-28 melanoma, 112%; in the experiment on SK-MEL-2 melanoma, 114%; with EKVX NSCLC it was 102%. The growth in the experiment on SN12C renal is 125%; with UO-31 renal, 97.2%; in the experiment on TK-10 renal, 112%; in the experiment with CAKI-1 renal, 100%; with A498 renal, 89.3%; in the experiment with CCRF-CEM leukemia it was 103%. For the same compound, in the experiment on MOLT-4 leukemia, the growth is 103%.

For `Cn1c(=O)c2[nH]c(CC(=O)O)nc2n(C)c1=O`, the growth with HCT-15 colon is 107%; in the experiment with HT29 colon, 101%; with SNB-75 CNS, 98.1%; with SNB-19 CNS, 100%; in the experiment with U251 CNS it was 103%; in the experiment on PC-3 prostate, 96.8%. The growth in the experiment on SK-MEL-5 melanoma was 106%; in the experiment on UACC-62 melanoma it was 108%; in the experiment on LOX IMVI melanoma, 101%; in the experiment with SK-MEL-28 melanoma it was 101%; in the experiment on SK-MEL-2 melanoma it was 105%; in the experiment with EKVX NSCLC, 101%. Moreover, the growth in the experiment on UO-31 renal is 93.5%; in the experiment with TK-10 renal, 102%; in the experiment with ACHN renal, 111%; in the experiment on CAKI-1 renal, 102%; in the experiment with A498 renal it was 98.4%; in the experiment on CCRF-CEM leukemia it was 106%. For the same compound, the growth in the experiment with MOLT-4 leukemia was 103%.

Take `Cc1ccccc1CC(N)C(=O)O` (centres undefined): the growth is 117% in the experiment with HCT-15 colon; 107% with HT29 colon; 91.4% with SNB-75 CNS; 108% in the experiment with SNB-19 CNS; 102% with U251 CNS; 90.4% with PC-3 prostate. In addition, the growth is 117% in the experiment with SK-MEL-5 melanoma; 103% in the experiment on UACC-62 melanoma; 106% in the experiment on LOX IMVI melanoma; 115% with SK-MEL-28 melanoma; 109% in the experiment on SK-MEL-2 melanoma; 103% in the experiment on EKVX NSCLC. Also, the growth was 105% in the experiment on SN12C renal; 91.7% in the experiment on UO-31 renal; 115% in the experiment with TK-10 renal; 96.6% in the experiment with CAKI-1 renal; 109% with A498 renal; 110% in the experiment on CCRF-CEM leukemia. Further, the growth in the experiment with MOLT-4 leukemia was 109%.

Consider `Cc1ccc2nc(-c3ccc(N=Cc4ccccc4O)cc3)sc2c1`, for which the growth was 80.1% in the experiment on HCT-15 colon; 93.4% in the experiment with HT29 colon; 47.4% with SNB-75 CNS; 92.3% in the experiment with SNB-19 CNS; 91.6% with U251 CNS; 85.4% in the experiment on PC-3 prostate. Further, the growth is 109% with SK-MEL-5 melanoma; 84.7% in the experiment with UACC-62 melanoma; 86.9% in the experiment with LOX IMVI melanoma; 110% in the experiment with SK-MEL-28 melanoma; 101% in the experiment on SK-MEL-2 melanoma; 90.3% in the experiment on EKVX NSCLC. Moreover, the growth with UO-31 renal was 60%; in the experiment with TK-10 renal it was 139%; with ACHN renal, 90.6%; in the experiment on CAKI-1 renal, 67.7%; in the experiment on A498 renal, 64.5%; with CCRF-CEM leukemia it was 77.4%. In addition, the growth with MOLT-4 leukemia is 82.3%.

As for `O=S(=O)(OCCOS(=O)(=O)c1ccccc1)c1ccccc1`, the growth with HCT-15 colon is 91.9%; in the experiment with HT29 colon, 92.2%; with SNB-75 CNS, 93.6%; in the experiment with SNB-19 CNS it was 104%; with U251 CNS, 92.6%; with PC-3 prostate, 94.4%. Moreover, the growth is 93.6% in the experiment with SK-MEL-5 melanoma; 95.4% in the experiment with UACC-62 melanoma; 91.7% in the experiment with LOX IMVI melanoma; 112% with SK-MEL-28 melanoma; 103% with SK-MEL-2 melanoma; 97.1% with SN12C renal. For the same compound, the growth in the experiment with UO-31 renal is 83.2%; in the experiment with TK-10 renal, 102%; with ACHN renal, 105%; in the experiment with CAKI-1 renal, 89.8%; in the experiment with CCRF-CEM leukemia it was 92.9%; in the experiment on MOLT-4 leukemia, 93%.

`CC(=O)OC(C)c1cccc(C#N)c1` (centres undefined): the growth with HCT-15 colon was 105%; with HT29 colon it was 104%; in the experiment with SNB-75 CNS, 89.7%; in the experiment on SNB-19 CNS, 105%; with U251 CNS, 99%; in the experiment with PC-3 prostate, 96.4%. Also, the growth with SK-MEL-5 melanoma is 99.1%; with UACC-62 melanoma, 104%; in the experiment on LOX IMVI melanoma, 101%; with SK-MEL-28 melanoma it was 114%; with SK-MEL-2 melanoma, 110%; with SN12C renal, 99.1%. Also, the growth in the experiment on UO-31 renal is 85.1%; in the experiment with TK-10 renal, 110%; in the experiment with ACHN renal it was 113%; in the experiment with CAKI-1 renal, 101%; in the experiment on CCRF-CEM leukemia it was 97.7%; with MOLT-4 leukemia it was 102%.

In the case of `CC1(C)CCC(C)(C)NC(=S)N1`, the growth in the experiment with HCT-15 colon was 98.7%; in the experiment on HT29 colon, 107%; in the experiment with SNB-75 CNS, 105%; with SNB-19 CNS, 102%; in the experiment with U251 CNS, 104%; in the experiment with PC-3 prostate it was 100%. Besides, the growth in the experiment with SK-MEL-5 melanoma was 105%; with UACC-62 melanoma, 105%; in the experiment with LOX IMVI melanoma, 96.1%; with SK-MEL-28 melanoma, 109%; in the experiment on SK-MEL-2 melanoma, 94.1%; with SN12C renal, 97.1%. For the same compound, the growth is 88.2% with UO-31 renal; 98% in the experiment with TK-10 renal; 104% in the experiment on ACHN renal; 100% with CAKI-1 renal; 112% with A498 renal; 102% with CCRF-CEM leukemia. Moreover, the growth in the experiment on MOLT-4 leukemia is 97.5%.

As for `CCCCNc1ccc(-c2ccc(NCCCC)cc2)cc1`, the growth in the experiment on HCT-15 colon is 50.6%; in the experiment with HT29 colon it was 101%; in the experiment on SNB-75 CNS, 83%; with SNB-19 CNS, 77.3%; with U251 CNS, 64.2%; with PC-3 prostate it was 71.7%. Moreover, the growth was -40.7% (active) in the experiment on SK-MEL-5 melanoma; 42.8% in the experiment on UACC-62 melanoma; 25.9% in the experiment with LOX IMVI melanoma; 71.5% in the experiment with SK-MEL-28 melanoma; 101% in the experiment with SK-MEL-2 melanoma; 81.4% in the experiment with SN12C renal. For the same compound, the growth in the experiment with UO-31 renal was 58.8%; in the experiment on TK-10 renal, 92%; in the experiment with ACHN renal, 71.1%; in the experiment with CAKI-1 renal, 64.8%; in the experiment with A498 renal, 59.7%; with CCRF-CEM leukemia, 51.9%. In addition, in the experiment with MOLT-4 leukemia, the growth was 68.8%.
